Laboratory results: PubChem BioAssay AID504332 (National Center for Advancing Translational Sciences (NCATS), 2011)
Out of some 350,000 compounds screened, about 31,000 (8.9%) were called active. Not shown: some 15% with an inconclusive outcome. What follows is part of a selection rich in actives, with near analogues and random picks from the rest. Unmarked numbers belong to inactive results. Calls come from the whole dose curve; as a rule, active = well fitted inhibition curve with a large enough effect; inconclusive = small, poorly fitted or top-dose-only effect; inactive = no such curve, though single readings can be large or run the other way.

Each compound was assayed against Histone-lysine N-methyltransferase EHMT2 (Homo sapiens) (UniProt Q96KQ7) (assay: qHTS Assay for Inhibitors of Histone Lysine Methyltransferase G9a). Details: G9a H3K9 monomethylation, AlphaScreen, 2 h; series mostly up to 59 µM; activity, negative = inhibition: at the top concentration.
Histone-lysine N-methyltransferase EHMT2 (Homo sapiens), sequence (Q96KQ7 913-1193 limits assumed): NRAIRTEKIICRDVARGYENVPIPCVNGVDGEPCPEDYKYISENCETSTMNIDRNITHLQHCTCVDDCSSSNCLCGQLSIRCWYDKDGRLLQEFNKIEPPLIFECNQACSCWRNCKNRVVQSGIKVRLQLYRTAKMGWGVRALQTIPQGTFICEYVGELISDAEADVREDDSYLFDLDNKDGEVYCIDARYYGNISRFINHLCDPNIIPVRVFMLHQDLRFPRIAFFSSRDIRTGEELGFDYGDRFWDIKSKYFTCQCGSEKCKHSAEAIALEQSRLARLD
How it was run: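 G9a (20 nM) was preincubated 15 min with compound, then reacted 2 h at room temperature with 500 nM biotin-H3K9 peptide and 20 µM SAM. Monomethyl-H3K9 detected by AlphaScreen using anti-H3K9me1 antibody.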
% is set by controls: 0 for no effect and ±100 for the full control effect; potency is the fitted concentration of half-maximal effect.
Note: nearly all actives have a fitted effect of over 75% in size.

| Compound | activity, negative = inhibition | Potency |
| --- | --- | --- |
| CCOC(=O)c1c(NC(=O)c2ccc(S(=O)(=O)N(C)CC3CCCO3)cc2)sc2c1CC(C)(C)NC2(C)C (stereo not given) | 69.6% [at 102 µM] |  |
| COc1ccc(S(=O)(=O)Nc2ccc(O)c(Sc3nc4ccccc4s3)c2)cc1 |  | 4.47 µM (active) |
| Cc1cc2oc(C(=O)N(Cc3ccc(Cl)cc3)Cc3ccco3)c(C)c2cc1Cl | 3.31% |  |
| O=C(c1cn(-c2ccccc2)nc1-c1cccnc1)N1CCN(S(=O)(=O)c2ccccc2F)CC1 | -2.44% [at 12.7 µM] |  |
| CCC(C(=O)OC)n1cnc2scc(-c3ccc(C)cc3)c2c1=O (stereo not given) | 11.4% [at 102 µM] |  |
| Cc1ccc(S(=O)(=O)CCC(=O)OCC(=O)NCCc2ccc(S(N)(=O)=O)cc2)cc1 | 1.87% [at 12.7 µM] |  |
| CC(=O)c1ccc2c(ccc3ccccc32)c1 | -4.88% |  |
| O=C(CNCc1ccco1)Nc1cc(S(=O)(=O)N2CCOCC2)ccc1N1CCCC1 |  | 50.1 µM (active) |
| Cc1ccc(-c2cn3c(n2)sc2cc(C(=O)NCc4cccs4)ccc23)c(C)c1 | 66.5% |  |
| Cc1ccnc(NC(=O)CNC(=O)c2ccccc2)c1 | -3.79% [at 102 µM] |  |
| Cc1ccc(CC(=O)N(C)CC(=O)N(CC(C)C)c2c(N)n(CC(C)C)c(=O)[nH]c2=O)cc1C | 10.8% [at 2.33 µM] |  |
| CCOc1ccc(/C=N\NC(=O)c2c(C)nc3cc(C)ccn23)cc1 | 18% [at 0.501 µM] |  |
| COC(=O)c1cc(NC(=O)c2cccnc2)ccc1N1CCOCC1 | -2.27% [at 0.501 µM] |  |
| Cc1ccccc1C(=O)NCC(c1ccco1)N1CCc2ccccc21 (stereo not given) | 12% [at 2.33 µM] |  |
| O=C(NNS(=O)(=O)c1ccc(F)cc1)c1cnccn1 |  | 10 µM (active) |
| Cc1nn(Cc2ccccc2)c(C)c1C(=O)NCCCN1CCCC1=O | 10.5% [at 12.7 µM] |  |
| O=C(c1ccc2ccccc2n1)N1CCN(c2ccccc2Cl)CC1 |  | 44.7 µM (active) |
| O=C(O)c1ccc(Nc2nc(-c3ccccc3)c3cc(Br)ccc3n2)cc1 | -2.63% |  |
| CCOC(=O)Cc1csc(SCC(=O)Nc2ccc(C)cc2F)n1 | 25.5% [at 102 µM] |  |
| COc1ccc(NC(=O)CSc2nnc(-c3nnn(-c4ccc(F)cc4)c3C)o2)cc1 | 20% |  |

| Compound | activity, negative = inhibition | Potency |
| --- | --- | --- |
| CCN(c1ccc(Cl)cc1)S(=O)(=O)c1nnc(NC(=O)c2ccco2)s1 | -16.6% |  |
| O=C(c1cc(-c2ccc(Cl)s2)nc2ccccc12)N1CCOCC1 | 17% [at 12.7 µM] |  |
| CCOc1ccccc1NC(=O)C1=C(C)Nc2ncnn2C1c1ccc(NC(C)=O)cc1 (stereo not given) | 14.9% |  |
| O=C(COC(=O)c1ccccc1C(=O)N1CCN(c2ccccc2)CC1)NCc1ccccc1 | 2.03% [at 102 µM] |  |
| O=C(Nc1ccc2nc(SCC(=O)N3CCc4ccccc43)sc2c1)c1ccccc1F | 33.7% |  |
| COc1ccc2c(c1OC)C(=O)OC2c1c(O)nc(SC)n(-c2ccccc2)c1=O (stereo not given) | 4.51% [at 12.7 µM] |  |
| CN(Cc1ccccc1)C(=O)CCS(=O)(=O)c1cc(Br)cc2c1N(C(=O)C1CC1)CC2 | -27.6% |  |
| COc1cccc(OCC(=O)Nc2ccccc2C(N)=O)c1 | 6.62% [at 12.7 µM] |  |
| Cc1cc(-c2ccccc2)n2nc(-c3ccccc3)cc2n1 | 276% |  |
| COc1ccc(NC(=O)COC(=O)c2n[nH]c3ccccc23)c(OC)c1 | 3.57% [at 12.7 µM] |  |
| CC(c1nnc(SCC(=O)Nc2sccc2C#N)n1-c1ccc(Cl)cc1)N(C)C (stereo not given) |  | 50.1 µM (active) |
| Cc1ccc(C)c(NC(=S)NNC(=S)Nc2ccc(C(C)C)cc2)c1 |  | 31.6 µM (active) |
| O=C1COc2ccc(C(=O)CSc3ccc(Br)cc3)cc2N1 | 8.05% [at 12.7 µM] |  |
| CCCn1c(C)cc(-c2csc(NC(=O)CCc3nc4ccccc4c(=O)[nH]3)n2)c1C |  | 25.1 µM (active) |
| Cc1ccc(OCCn2c(CNc3ccccc3C)nc3ccccc32)cc1 | 5.61% |  |
| CCOc1ccccc1CNC(=O)c1ccc2c(c1)nc1n2CCC(C)C1 (stereo not given) | -6.28% |  |
| COC(=O)c1[nH]c2ccc(Br)cc2c1NC(=O)Oc1ccccc1 |  | 11.2 µM (active) |
| COCCNS(=O)(=O)c1cc(-c2nn3c(C)nnc3c3ccccc23)ccc1C | -0.274% |  |
| CC(=O)NC(=S)Nc1ccc(NC(=O)c2cccnc2)cc1 | -0.83% [at 102 µM] |  |
| CCCOC(=O)CC1C(=O)NCCN1Cc1ccc(F)cc1 (stereo not given) | 10.2% [at 102 µM] |  |

| Compound | activity, negative = inhibition | Potency |
| --- | --- | --- |
| COc1ccc(C(=O)NN2C(=O)C3C(c4ccccc4)C=CC(c4ccccc4)C3C2=O)cc1 (stereo not given) | 17.1% |  |
| Cc1cc(S(=O)(=O)NC2CCCC2)ccc1-n1cnnn1 | 17.9% |  |
| COc1ccccc1NS(=O)(=O)c1ccc(C)c(C(=O)NCC(c2ccco2)N(C)C)c1 (stereo not given) | 22.9% [at 0.501 µM] |  |
| CCOc1ccc(NC(=O)CSc2c3c(nc4ccccc24)CCCC3)cc1 | 7.49% |  |
| Cc1cc(C)c2nc(SCC(=O)N(C)C3CCS(=O)(=O)C3)cc(C)c2c1 (stereo not given) |  | 44.7 µM (active) |
| CCN(CC)S(=O)(=O)c1ccc(N2CCN(C)CC2)c(NC(=O)Nc2ccccc2F)c1 |  | 39.8 µM (active) |
| O=C(NC(=O)N1CCOCC1)c1ccccc1 | -4.57% |  |
| Cc1ccc(S(=O)(=O)c2nc(-c3cccs3)oc2NCc2cccnc2)cc1 |  | 25.1 µM (active) |
| O=C(Nc1ccccc1-c1ccccc1)c1ccccc1[N+](=O)[O-] | 6.77% [at 102 µM] |  |
| Cc1cc(O)c(C(=O)/C=C/c2c(F)c(F)c(F)c(F)c2F)c(=O)o1 | -25.4% [at 2.33 µM] |  |
| O=C(OCC(=O)N1CCCCCC1)c1cnc(Cl)c(Cl)c1 | -2.7% |  |
| CCCCNC(=O)CCn1c(=S)[nH]c2cc3c(cc2c1=O)OCO3 | 5.03% [at 0.0925 µM] |  |
| O=C(NN1C(=O)C2C3C=CC(C4CC34)C2C1=O)c1ccc(Cl)cc1 (stereo not given) | 7.55% [at 102 µM] |  |
| Cc1c(NC(=O)C(C)Oc2cccc(Cl)c2)c(=O)n(-c2ccccc2)n1C (stereo not given) | -19.9% [at 102 µM] |  |
| O=C(CCn1nnnc1CN1CCOCC1)N1CCC(c2ccccc2Cl)C1 (stereo not given) | 68.2% [at 102 µM] |  |
| Cc1cccc(NC(=O)Cc2ccc(Br)cc2)n1 | 12.1% [at 0.501 µM] |  |
| CCCN1CCc2nc(N3CCN(C)CC3)ncc2C1 | 52.1% |  |
| COc1ccccc1-n1c(-c2cc(-c3ccco3)[nH]n2)n[nH]c1=S |  | 2.82 µM (active) |
| COc1ccc(S(=O)(=O)N2CCCCC2)cc1NC(=O)c1cc([N+](=O)[O-])ccc1N1CCOCC1 | -29.7% [at 102 µM] |  |
| Cc1cc(C)c(C#N)c(SCc2[nH]nc3c2C(c2ccccc2)C(C#N)=C(N)O3)n1 (stereo not given) | -44.7% |  |
